# Most compounds without a hit are left out; they make up all but 3% or so of the library.
# NLRP3 yeast inh: inhibitors of NALP3 inflammasome in yeast; Yeast reconstituted NLRP3/ASC/caspase-1, beta-gal luminescence, 24 h; inhibition, % at 10 µM; actives 0.39% (n = 330,000);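 active = inhibition of 50% or more; inactive = inhibition below 50%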
# CHT inh: human CHT choline transport inhibition. Q9GZV3. actives 0.86% (n = 310,000). B-score at 10 µM. CHT-expressing cells, membrane potential dye, choline response; hits give low values;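 active = B-score over 3 SD under the library average, and starting fluorescence ratio not unusually high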;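 note: choline stimulus applied at its EC90 after an EC20 pre-addition; B-score computed on integrated fluorescence ratio after choline addition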
# Target sequence (Q9GZV3 whole entry, looked up): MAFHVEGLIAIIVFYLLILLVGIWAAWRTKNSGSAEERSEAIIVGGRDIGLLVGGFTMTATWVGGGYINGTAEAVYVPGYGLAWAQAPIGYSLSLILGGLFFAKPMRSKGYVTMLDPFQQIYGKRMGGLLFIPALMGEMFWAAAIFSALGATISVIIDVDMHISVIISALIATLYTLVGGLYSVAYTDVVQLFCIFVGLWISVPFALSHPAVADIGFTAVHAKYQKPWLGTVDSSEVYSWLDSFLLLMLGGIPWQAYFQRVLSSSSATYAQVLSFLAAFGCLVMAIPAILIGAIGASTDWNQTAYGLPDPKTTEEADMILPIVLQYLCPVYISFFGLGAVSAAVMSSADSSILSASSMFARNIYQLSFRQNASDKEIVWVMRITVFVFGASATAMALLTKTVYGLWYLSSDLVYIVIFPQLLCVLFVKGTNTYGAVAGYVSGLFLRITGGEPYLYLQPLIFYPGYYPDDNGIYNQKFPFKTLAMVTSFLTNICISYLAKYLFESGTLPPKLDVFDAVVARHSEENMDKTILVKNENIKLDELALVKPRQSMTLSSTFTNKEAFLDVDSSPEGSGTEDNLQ
# NALP1 yeast inh: inhibitors of NALP1 inflammasome in yeast; actives 0.61% (n = 280,000); inhibition, % at 10 µM; AID 2071; S. cerevisiae NALP1/ASC/caspase-1 growth, X-gal OD620, 72 h; in the data active = inhibition mostly above about 24%, no sharp cut-off; inactive = mostly below about 32%
# CHT allo act: human CHT allosteric activation. actives 0.49% (n = 310,000). AID 488977. CHT-expressing cells, membrane potential dye, choline EC20; hits give high values; LV-AA mutant CHT in HEK293 cells. B-score at 10 µM;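 active = initial fluorescence not abnormally high and integrated response B-score, plate-corrected, over 3 SD above library mean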
# Bfl-1 A1 inh: inhibitors of the anti-apoptotic protein A1, read as caspase activation | MEF A1-2A-BIM cells, Caspase-Glo 3/7 luminescence, 3 h; percent of clofoctol response, vehicle zero | caspase activation, % (test concentration not listed) | actives 0.066% (n = 330,000) | AID 2462;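 active = over half of replicate activation scores above 10%, or exactly half above 10 with the replicate mean above 10; inconclusive = replicate mean below 10 yet half the replicates above 10; inactive = over half of replicates below 10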
# SUMO Mot1 rescue: SUMOylation pathway inhibition by Mot1-301 growth rescue; AID 2716; S. cerevisiae Mot1-301 growth rescue, ATP luminescence, 38.5C; percent above DMSO median, 100 means doubled; actives 1% (n = 320,000); growth rescue, % at 18.8 µM;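 active = every valid replicate shows activation above 250% relative to neutral control wells; inactive = the rest, any valid replicate at or below 250%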
# CHT block conf: human CHT inhibition, confirmatory screen | actives 70% (n = 2,400) | CHT activity remaining % of control (hits give low values), % at 10 µM | AID 493221 | shares compounds with CHT inh | CHT-expressing cells, choline membrane potential dye; LV-to-AA substituted CHT, HEK293 cells;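 active = choline transporter activity left, mean of duplicates at 10 µM, below buffer-only control mean minus 3 SD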;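 note: depolarization triggered by choline at its EC90 following an EC20 pre-addition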
# HEK293 MPD ctr: activity in parental HEK293 cells lacking CHT. shares compounds with CHT inh. membrane potential dye, choline response; active = decrease or increase beyond buffer ±3SD. membrane potential ratio readout (active if shifted either direction beyond buffer ±3SD; no single direction) at 10 µM. actives 4% (n = 2,400);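 note: parental cells lack the transporter so any hit is non-specific; ratio is peak minus trough fluorescence over baseline after EC90 choline challenge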
# CHT activ conf: human CHT activation, confirmatory screen; shares compounds with CHT allo act; CHT-expressing cells, membrane potential dye fluorescence (FDSS); % of choline EC20–EC90 response window; HEK293 expressing CHT LV-AA mutant; choline added at its EC20; activation, % at 10 µM; actives 91% (n = 2,500);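 active = primary screen active, with duplicate mean activation above negative control mean plus 3 SD, cut at about 11% in these data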
# HEK293 MP dye: activity in parental HEK293 cells lacking CHT; shares compounds with CHT allo act; membrane potential dye fluorescence (FDSS); measured after EC20 choline addition; ratio readout change at 10 µM, hits read low; actives 62% (n = 2,500);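 active = duplicate-averaged ratio beyond 3 SD from buffer wells, up or down, though filed actives are nearly all decreases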
# Hits are given with their value; 0 = inactive; ? = inconclusive; - = not tested or not shown.
SMILES,NLRP3 yeast inh,CHT inh,NALP1 yeast inh,CHT allo act,Bfl-1 A1 inh,SUMO Mot1 rescue,CHT activ conf,HEK293 MP dye,others
COc1ccc2c(c1OC)CN1CCc3cc4c(cc3[C@H]1C2)OCO4,0,-,-,-,0,0,-,-,
O=C1/C(=C\c2ccc(Cl)c(Cl)c2)N2CCC1CC2,0,0,0,0,0,0,-,-,
Oc1ccc(CC2CC3CCN2CC3)cc1O (stereo not drawn),0,-16,0,0,0,0,-,-,CHT block conf=13%;HEK293 MPD ctr=0
Cc1ccccc1CCNCc1cc2cccc(C)c2[nH]c1=O,0,-8.7,0,0,0,0,-,-,CHT block conf=18%;HEK293 MPD ctr=0
CC(=O)c1cn(Cc2ccc(F)cc2)c2ccccc12,0,0,0,0,0,0,-,-,
O=C1NC(=O)C(=Cc2coc3ccc(O)cc3c2=O)C(=O)N1,0,-6.3,0,0,0,0,-,-,CHT block conf=60%;HEK293 MPD ctr=0
O=C(c1ccco1)c1cn(Cc2ccc(Cl)cc2)c2ccccc12,0,0,0,0,0,0,18,0,
Cc1nnc(SCc2nc3ccccc3c(=O)n2-c2ccccc2Cl)n1N,0,0,0,0,0,0,-,-,
CC[C@H](C)/C=C(C)/C=C/C1=CC2=C(Cl)C(=O)[C@@](C)(OC(C)=O)C(=O)C2=CO1,0,0,-,0,0,0,-,-,
COc1cc2c(cc1OC)-c1c(OC)c(OC)cc3c1[C@H](C2)N(C)CC3,0,0,0,7.6,0,0,44,-73,
CCNC(=O)NC(=O)C(C)OC(=O)c1c(C)nn(Cc2ccccc2)c1Cl (stereo not drawn),0,0,-,0,0,0,-,-,
COC(=O)c1c2[n+](cc3cc(OC)c(OC)cc13)CCc1cc(OC)c(OC)cc1-2,0,0,-,0,0,0,44,-49,
CC[n+]1c(SC)ccc2cc(OC)ccc21,0,0,0,0,0,0,64,-59,
CCC(C)/C=C(C)/C=C/C1=CC2=C(Cl)C(=O)C(C)(OC(C)=O)C(=O)C2=CO1 (stereo not drawn),0,-8.4,0,0,0,0,-,-,CHT block conf=24%;HEK293 MPD ctr=0
COc1ccc(-n2c(/C=C/c3ccc(O)c(O)c3)nc3ccccc3c2=O)cc1,0,0,0,0,0,0,-,-,
O=C1CC2OCC=C3CN4CCC56c7cc([N+](=O)[O-])ccc7N1C5C2C3CC46 (stereo not drawn),0,0,0,0,?,0,51,-50,
N=c1c[n+](CC23CC4CC(CC(C4)C2)C3)[n-]o1,0,-5.6,0,0,0,0,-,-,CHT block conf=37%;HEK293 MPD ctr=0
COC(=O)c1cc(C(O)(C(=O)OC)C(F)(F)F)c(/N=C/N(C)C)s1 (stereo not drawn),0,0,0,0,?,0,-,-,
Cc1ccc(-c2nc(N(C)C3CCN(C)CC3)c3ccccc3n2)cc1,0,0,0,0,0,0,37,-68,
COc1ccc(-n2c(SCCN(C)C)nc3ccccc3c2=O)cc1,0,0,0,0,0,0,37,-42,
CC(C)=CCN1CC[C@@]2(C)c3cc(O)ccc3C[C@@H]1C2C (stereo partly drawn),0,-,-,-,-,-,-,-,
CC1CCC/C=C/C2CC(O)CC2C(O)/C=C/C(=O)O1 (stereo not drawn),0,-6.6,40,0,0,0,-,-,CHT block conf=46%;HEK293 MPD ctr=0
CC1CCCCN1Cc1c[nH]c2ccccc12 (stereo not drawn),0,-5.7,0,0,0,0,-,-,CHT block conf=0;HEK293 MPD ctr=0
O=C(CNC(=O)c1cccc(Cl)c1)Nc1ccc(Br)cc1C(=O)c1ccccc1,0,0,0,7.7,0,0,20,0,
O=c1[nH]oc2c1CCNC2,0,0,-,0,0,0,-,-,
SMILES,NLRP3 yeast inh,CHT inh,NALP1 yeast inh,CHT allo act,Bfl-1 A1 inh,SUMO Mot1 rescue,CHT activ conf,HEK293 MP dye,others
COCCn1c(O)c(/C=N/NC(=O)CSC(=S)N2CCCC2)c(=O)[nH]c1=S,0,-,-,-,0,0,-,-,
CNC(=S)N(C)CCc1cc2c(c(OC)c1C=C1C(=O)NC(=O)NC1=O)OCO2,0,0,0,7.3,0,0,51,-56,
Cc1cc(N2CCNCC2)nc2ccccc12,0,0,0,7.5,0,0,60,-65,
O=C(Nc1ccc(F)cc1)OC1CN2CCC1CC2 (stereo not drawn),0,0,0,0,0,0,-,-,
O=C(O)C1C2CCC(O2)C1C(=O)NC1CCCCC1 (stereo not drawn),0,0,0,0,0,0,-,-,
CN1CCC(N(C)c2ncnc3ccc(Br)cc23)CC1,-,-,0,-,-,-,-,-,
C[C@H]1CCC/C=C/C2C[C@H](O)CC2[C@H](O)/C=C/C(=O)O1 (stereo partly drawn),0,0,0,0,0,0,-,-,
C=CCN1C(=O)NC(=O)/C(=C/c2c(CCN(C)C(=O)c3ccccc3)cc3c(c2OC)OCO3)C1=O,0,0,0,0,0,0,-,-,
O=C(O)C(Br)CBr (stereo not drawn),0,-,-,-,0,0,-,-,
Cc1ccc(N)c(C(=O)c2ccc(Br)cc2)c1,0,-5.1,0,0,0,0,-,-,CHT block conf=0;HEK293 MPD ctr=0
CCS(=O)(=O)Nc1cccc(C(=C2CCCCC2)c2cnc[nH]2)c1,0,0,-,0,0,0,-,-,
COc1ccc2c(c1O)-c1c(OC)c(OC)cc3c1[C@H](C2)N(C)CC3,0,0,-,8.4,0,0,56,-66,
COCCN1C(=O)NC(=O)/C(=C\c2ccc(Br)cc2)C1=O,0,0,0,0,0,0,-,-,
CCOC(=O)N1CCN(C(C)C(=O)c2c[nH]c3ccccc23)CC1 (stereo not drawn),0,0,0,0,0,0,-,-,
COc1cc2c(cc1OC)[C@@]13CCN4CC5=CCO[C@H]6CC(=O)N2[C@H]1[C@H]6[C@H]5C[C@H]43,0,0,0,0,0,0,-,-,
Cn1c(=O)n(C)c2cc([N+](=O)[O-])c(N3CCNCC3)cc21,0,0,0,9.7,0,0,0,0,
COc1ccccc1CCNCc1ccc(OC)c(OC)c1OC,0,0,0,0,?,0,-,-,
CN1C(=O)C(=Cc2coc3ccccc3c2=O)C(=O)N(C)C1=O,0,0,0,0,0,0,-,-,
COc1cc(/C=C/c2nc3ccccc3c(=O)n2-c2ccc(O)cc2)ccc1O,0,0,0,0,0,0,18,0,
